ABHD5-PLIN5 inh – ABHD5-PLIN5 protein interaction inhibition; inhibition, % at 4 µM; Split G. princeps luciferase complementation, luminescence, 4 h; 360,000 tested, 0.78% active; Q00G26+Q8WTS1;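 active = inhibition above the mean inhibition across every tested compound plus 3 SD, cut at about 22% in these data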;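 also: 0% = DMSO only wells and the 100% control is not disclosed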
NOD2 RIPK2 PPI – NOD2-RIPK2 protein interaction inhibition; CHO BLA complementation NOD2-RIPK2, CCF4 ratio; inhibition, % at 4.98 µM; 360,000 tested, 0.38% active; in the data active = inhibition above about 21%;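 also: 0% = vehicle only and 100% = reference blocker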
rCAG binder – binds r(CAG) RNA repeats. 370,000 tested, 1.3% active. inhibition, % at 3 µM. r(CAG) RNA repeat, TO-PRO-1 dye displacement fluorescence;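 active = inhibition above the plate cutoff, the mean of all test compounds on that plate plus 3 SD, cut at about 35% in these data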;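 also: 0% = DMSO alone and 100% = 100 µM mitoxantrone as full dye displacement; higher means more dye released from RNA so lower well fluorescence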
PRMT1 FP inh – inhibitors of human PRMT1; Q99873; recombinant PRMT1, activity-based probe fluorescence polarization; inhibition, % at 2.79 µM; 370,000 tested, 1.3% active;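 active = inhibition above about 21% made by adding two undisclosed values, limit read from the data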
TLR4-MyD88 BLA – blocks binding of human TLR4 to MyD88; AID 861; 200,000 tested, 0.18% active; HeLa CL3-4 TLR4/MyD88 BLA complementation, FRET ratio; inhibition, % at 8.4 µM; O00206+Q99836; in the data active = inhibition above about 25%;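 also: 0% = vehicle and 100% = reference inhibitor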
Target sequence (O00206 whole entry, looked up): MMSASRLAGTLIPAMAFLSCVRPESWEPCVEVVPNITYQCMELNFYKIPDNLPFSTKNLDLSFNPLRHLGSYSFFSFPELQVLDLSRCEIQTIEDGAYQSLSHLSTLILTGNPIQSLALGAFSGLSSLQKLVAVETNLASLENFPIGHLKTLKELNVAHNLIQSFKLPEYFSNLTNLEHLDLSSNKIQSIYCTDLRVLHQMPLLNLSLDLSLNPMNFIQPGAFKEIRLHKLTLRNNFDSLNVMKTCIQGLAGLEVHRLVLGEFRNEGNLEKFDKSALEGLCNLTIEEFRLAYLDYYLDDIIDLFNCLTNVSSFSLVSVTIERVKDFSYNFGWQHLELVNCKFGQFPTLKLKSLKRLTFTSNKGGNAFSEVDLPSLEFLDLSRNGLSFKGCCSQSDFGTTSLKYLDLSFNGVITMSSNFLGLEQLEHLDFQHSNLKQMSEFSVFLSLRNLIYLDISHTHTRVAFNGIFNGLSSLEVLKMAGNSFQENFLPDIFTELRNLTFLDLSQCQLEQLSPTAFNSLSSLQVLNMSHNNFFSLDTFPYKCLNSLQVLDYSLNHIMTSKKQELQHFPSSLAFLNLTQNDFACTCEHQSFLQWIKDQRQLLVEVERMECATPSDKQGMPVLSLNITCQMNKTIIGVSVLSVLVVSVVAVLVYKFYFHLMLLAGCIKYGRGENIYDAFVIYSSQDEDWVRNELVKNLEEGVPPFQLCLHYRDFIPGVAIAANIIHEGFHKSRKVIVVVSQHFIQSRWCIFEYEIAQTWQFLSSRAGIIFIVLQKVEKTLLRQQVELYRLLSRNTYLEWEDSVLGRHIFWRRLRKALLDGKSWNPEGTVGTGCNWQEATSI
Target sequence (Q99836 whole entry, looked up): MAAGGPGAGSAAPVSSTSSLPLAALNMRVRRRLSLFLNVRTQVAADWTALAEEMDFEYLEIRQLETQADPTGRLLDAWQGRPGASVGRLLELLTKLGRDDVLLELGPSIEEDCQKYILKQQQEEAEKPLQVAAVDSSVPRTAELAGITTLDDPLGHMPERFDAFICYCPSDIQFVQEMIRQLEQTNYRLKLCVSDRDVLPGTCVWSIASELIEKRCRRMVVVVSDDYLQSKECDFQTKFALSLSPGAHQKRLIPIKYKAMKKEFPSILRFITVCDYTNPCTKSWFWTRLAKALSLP
TLR9-MyD88 block – TLR9-MyD88 interaction inhibition | 340,000 tested, 0.21% active | inhibition, % at 4.98 µM | CHO BLA complementation TLR9-MyD88, CCF4 FRET ratio | Q9NR96+Q99836;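 active = inhibition above the mean over all tested compounds plus 3 SD, cut at about 21% in these data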;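 also: 0% = DMSO only wells and 100% = clavulanate BLA inhibitor control wells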
PRMT1 inh conf – PRMT1 (human) inhibition, FP confirmation; shares compounds with PRMT1 FP inh; recombinant His-PRMT1, activity-based probe fluorescence polarization; inhibition, % at 2.79 µM; 3,300 tested, 42% active; AID 687036;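 active = mean inhibition across replicates above the hit cutoff derived for the earlier primary screen, cut at about 22% in these data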
Active calls of the source: *; x = not tested or not shown. Sampled rows, rich in hits. Any-hit rate of the full collection: about 3.3%.

SMILES | ABHD5-PLIN5 inh | NOD2 RIPK2 PPI | rCAG binder | PRMT1 FP inh | TLR4-MyD88 BLA | TLR9-MyD88 block | PRMT1 inh conf
Cc1ccc(/C=C/C(=O)c2ccccc2O)cc1 | 21 | -7 | 1 | 3 | x | -4 | x
COC(=O)C1=C(C)N(CCc2c[nH]c3ccc(OC)cc23)C(=O)C1 | -1 | -9 | 6 | 2 | -6 | 1 | x
Cc1ccc(NC(=O)/C=C\C(=O)O)c([N+](=O)[O-])c1 | 9 | -5 | -3 | 65* | -5 | -8 | -1
COc1ccc(C(=O)c2ccc(Cl)cc2)cc1 | -2 | 8 | -3 | 0 | -6 | 4 | x
CCOc1ccc(NC(=O)CN(C)C(=O)c2cc(C3CC3)nn2-c2ccccc2)cc1OCC | 6 | 4 | -5 | 5 | x | -6 | x
C1CSC2(N1)C1CC3CC2CC(C1)C31NCCS1 (stereo not given) | -30 | -8 | 2 | 63* | -15 | -6 | 45*
Cc1cc(C(=O)CSc2nnc(-c3cccnc3)n2-c2ccccc2F)c(C)n1CC1CCCO1 (stereo not given) | 3 | -7 | 4 | 27* | 4 | -9 | 8
COc1ccc(S[C@]2(C(=O)N3CCOCC3)CC(=O)N(C(=O)C3CC3)[C@@H]2c2ccc(OC)cc2)cc1 | x | x | 4 | 36* | x | x | 27*
Cc1cc(Br)cn2c(Cc3cccc(F)c3)c(-c3ccco3)nc12 | x | x | 24 | 35* | x | x | 30*
O=C(CCNc1cccc(F)c1)c1cccc([N+](=O)[O-])c1 | -3 | -5 | 3 | 41* | 7 | -21 | 27*
Cc1ccc2c(Cl)c(Cc3ccccc3)c(=S)[nH]c2n1 | -1 | 5 | 8 | 4 | x | 4 | x
Cc1ccc2ccccc2[n+]1CCCS(=O)(=O)[O-] | 3 | 0 | 2 | 2 | -19 | -5 | x
Cc1ccc(C(=O)C=Cc2cccc(C)c2)cc1 | 15 | -7 | 5 | 2 | x | 11 | x
C=CCn1c2ccccc2c2n[nH]c(=S)nc21 | -8 | -1 | 4 | 30* | x | -6 | 5
COc1ccc(S(=O)(=O)NCC2CC3C=CC2C3)cc1OC (stereo not given) | -7 | 3 | -3 | -3 | x | -3 | x
COc1ccc(N(CC(=O)Nc2cc([N+](=O)[O-])ccc2C)S(C)(=O)=O)cc1OC | 1 | -9 | -4 | 3 | x | -13 | x
COc1ccc(N2CCN(C(=O)C3CCCN3S(=O)(=O)c3cccc4nsnc34)CC2)cc1 (stereo not given) | -2 | -2 | x | x | x | -8 | x
CC(=O)Nc1cccc(C(=O)N2CCN(S(=O)(=O)c3ccc(C4CCCCC4)cc3)CC2)c1 | 12 | 2 | 7 | -3 | x | -10 | x
COc1ccc(NC(=O)CC2Sc3ncnn3C2=O)cc1 (stereo not given) | 10 | -16 | 4 | 86* | 0 | -4 | 25*
CCCCNC(=O)C[C@@H]1C(=O)N(CCc2ccc(Cl)cc2)/C2=C/CCCCC[C@@]21C(=O)OCC | x | x | 1 | -2 | x | x | x
FC(F)(F)c1ccccc1Cc1c(-c2ccco2)nc2c3ccccc3ccn12 | x | x | 19 | 32* | x | x | 23*
Cc1nnc(C)n1N=Cc1ccc(Cl)c([N+](=O)[O-])c1 | x | x | 1 | 0 | x | x | x
Cc1ccc(NC(=O)CSc2ccc(-c3cccnc3)nn2)c(C)c1 | 17 | -9 | 0 | 51* | x | 2 | -2
O=C(CSCC(=O)c1ccccc1)Nc1ccccc1Cl | -3 | 10 | -3 | 99* | 0 | 5 | 28*
O=c1cc(-c2ccccc2)nc2cc(-c3ccco3)[nH]n12 | -11 | -7 | 22 | 30* | x | -15 | -1
SMILES | ABHD5-PLIN5 inh | NOD2 RIPK2 PPI | rCAG binder | PRMT1 FP inh | TLR4-MyD88 BLA | TLR9-MyD88 block | PRMT1 inh conf
O=C(CSc1ccc(-c2ccco2)nn1)Nc1ccc(F)cc1F | 9 | -10 | 14 | 34* | x | -3 | 3
Cc1cc(C)c(NC(=O)/C=C\C(=O)O)c(Cl)c1 | 7 | 2 | 0 | 28* | -4 | -8 | 11
COc1cc2ccccc2cc1C(=O)NC(=S)Nc1ccc(C(=O)O)cc1 | -6 | 4 | 10 | 1 | x | -7 | x
COc1ccc(C2c3sc(=O)[nH]c3SC3C(=O)N(c4ccccc4)C(=O)C32)cc1 (stereo not given) | -29 | -14 | 29 | 27* | -8 | 3 | 1
COc1cccc(N2C(=O)CC(N3CCC(C(N)=O)(N4CCCCC4)CC3)C2=O)c1 (stereo not given) | 5 | -7 | 3 | 54* | 2 | -15 | 2
COC(=O)C1=CC(=O)C=C(OC)[C@@]12Oc1cc(C)cc(OC)c1C2=O | x | x | -2 | 88* | x | x | 85*
COc1ccc(C2Nc3ccccc3C(=O)N2Cc2ccc(C)o2)cc1COc1c(C)cccc1C (stereo not given) | x | x | x | 39* | x | x | 3
Cc1nc2ccccn2c1-c1ccnc(=S)[nH]1 | 2 | 1 | 1 | 79* | x | -3 | 38*
NC1=NC(=O)CC(C(=O)NCc2ccccc2)S1 (stereo not given) | -1 | 3 | 1 | 36* | -4 | 1 | 10
CCCOc1nc(N)c(C#N)c(-c2ccccc2F)c1C#N | -1 | 17 | -4 | 1 | -10 | 1 | x
O=C(NC(Cc1c[nH]c2ccccc12)C(=O)OCC(=O)c1cccc2ccccc12)c1cccs1 (stereo not given) | -1 | -1 | 21 | 50* | 0 | -9 | -1
COC(=O)C[C@H]1C=C[C@@H](C(C(=O)OC)C(=O)OC)CN1C(C)=O | 3 | -10 | -1 | 0 | x | -1 | x
CSC1=NS(=O)(=O)c2c(C)nn(C)c2S1 | -21 | -3 | -3 | 100* | x | -3 | 76*
CC(=O)Nc1ccc(C(=S)NCc2ccco2)cc1 | -1 | -7 | 1 | 0 | 5 | -8 | x
O=C(NNC(=S)NC1CCCCC1)c1ccccc1O | -7 | -8 | 6 | -1 | 3 | -9 | x
CC(=O)Nc1ccc(SCCCC(=O)c2ccccc2)cc1 | -1 | -1 | 3 | 35* | x | -2 | 39*
CC1CCN(C(=O)c2[nH]cnc2C(=O)N[C@@H](C)c2ccccc2)CC1 | -1 | 8 | -6 | -3 | x | 4 | x
Cc1ccc(O)c(C(=O)c2cc(C#N)c(=O)n(-c3nccs3)c2)c1 | 5 | 1 | -103 | 39* | 4 | 0 | 31*
CCOC(=O)c1ccc(NC(=S)N2CCSC2c2ccc(OC)cc2)cc1 (stereo not given) | -30 | 8 | 3 | 88* | -11 | 0 | 4
Cn1c(-c2cccc(Br)c2)cnc1NCc1ccccc1O | 7 | 1 | 1 | -1 | x | 1 | x
NC(=S)N/N=C/c1ccc(-c2cc(Cl)cc(Cl)c2)o1 | -10 | -11 | 24 | 7 | -2 | 3 | x
C=CCc1cccc2cc(C(=O)NNC(=O)c3ccncc3)c(=O)oc12 | 3 | -7 | 7 | 27* | -5 | -1 | 26*
